Eight compounds from PubChem BioAssay (NCI) can be followed below.

Molecules are shown by their SMILES. Compounds without any hit were thinned out: in the full panel of roughly 83,000, 20% have a hit.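 Percent growth is the endpoint: 0 to 100 indicates growth inhibition (40 means 60% inhibition), 0 means no net growth, and negative values indicate cell death.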 Unmarked numbers belong to inactive results. Active and inactive are the calls of the source. How the source made its calls: active means growth percent below 10; inactive means the rest.

Assay in all cases: NCI-60 one-dose screen, 48 h (100 = growth as untreated, 0 = no growth, -100 = all killed)
What all share (details): 10 µM unless noted

For assay [1], the system named is SR leukemia.
For assay [2], the system named is RPMI-8226 leukemia.
Assay [3] concerns OVCAR-8 ovarian.
For assay [4], the system named is OVCAR-5 ovarian.
The test system of assay [5] is OVCAR-4 ovarian.
Assay [6] has as its system SK-OV-3 ovarian.
In assay [7] the test system is IGROV1 ovarian.
In assay [8] the test system is OVCAR-3 ovarian.
The subject of assay [9] is HS 578T breast.
The subject of assay [10] is NCI/ADR-RES ovarian.
Assay [11] has as its system T-47D breast.
For assay [12], the system named is BT-549 breast.
Assay [13] relates to MDA-MB-435 melanoma.
The test system of assay [14] is SW-620 colon.
For assay [15], the system named is MCF7 breast.
Assay [16] has as its system HCT-116 colon.
In assay [17] the test system is HCC-2998 colon.
Assay [18] concerns KM12 colon.

For the compound `Cc1cccc2c3c(sc12)C(c1ccc(Cl)cc1)c1c(nc(CC(=O)Nc2ccccc2)[nH]c1=O)O3` (centres undefined), the growth in [1] was 58.1%; in assay [2], 73.9%; in assay [3] it was 85.6%; in assay [4], 81.6%; in assay [5], 90.3%; in assay [6] it was 73.3%. The growth in assay [7] was 21%; in assay [8], 30.5%; in [9], 60.1%; in assay [10] it was 26.7%; in assay [11], 47.9%; in [12] it was 77.1%. Further, the growth in assay [13] was 9.37% (active); in assay [14], 40.9%; in [15], 38.1%; in assay [16], 37.7%; in assay [17] it was 85.7%; in [18], 37.7%.
`CNC(=O)c1c(NC(=O)c2cccc(C(F)(F)F)c2F)sc2c1CCC(=O)C2`: the growth is 20% in [1]; -0.669% (active) in assay [2]; 16.8% in [3]; 4.83% (active) in [4]; 8.78% (active) in assay [5]; 4.35% (active) in [6]. Further, the growth in [7] is 10.5%; in assay [8], 12.5%; in [9] it was 8.98% (active); in assay [10], 7.77% (active); in assay [11], 13.8%; in assay [12] it was 21.3%. Also, the growth in assay [13] is 11.9%; in [14] it was 14.2%; in assay [15] it was 6.33% (active); in [16], 5.58% (active); in assay [17], 25.2%; in assay [18], 3% (active).
Regarding `COc1ccc(/C=N/NC(=O)c2cn(C3CC3)c3c(OC)c(N4CC5CCCNC5C4)c(F)cc3c2=O)cc1` (centres undefined), the growth was -3.21% (active) in [1]; 64.2% in [2]; 94.8% in assay [3]; 97.5% in [4]; 87.9% in [5]; 102% in [6]. Moreover, the growth in assay [7] is 75.3%; in assay [8], 83.1%; in assay [9], 99.1%; in assay [10], 91%; in assay [11], 85.9%; in [12], 112%. The growth in assay [13] was 100%; in assay [14], 92.1%; in assay [15], 70.8%; in assay [16], 53.6%; in [17], 95.4%; in assay [18], 99.7%.
Consider `CCO/C=N/C1=C(C#N)C(c2ccc(F)cc2)c2sc3c(C)cccc3c2O1` (centres undefined), for which the growth in [1] is 17.3%; in assay [2], 12.8%; in assay [3], 23.9%; in [4] it was 25.6%; in assay [5] it was 51%; in assay [6], 66.6%. Besides, the growth in [7] was 18.7%; in [8] it was -6.49% (active); in assay [9], 24.6%; in assay [10], 12.1%; in assay [11], 62.1%; in assay [12] it was 20%. The growth in assay [13] was -31.2% (active); in assay [14], 19.6%; in assay [15], 14.6%; in [16], 6.05% (active); in [17], 18.7%; in assay [18], 8.6% (active).
For the compound `CCCCc1nc(/C=N/Nc2nc(Nc3ccccc3)nc(Nc3ccc(S(N)(=O)=O)cc3)n2)c(Cl)[nH]1`, the growth was 11.5% in assay [1]; 96.7% in assay [2]; 90% in assay [3]; 102% in [4]; 80.6% in [5]; 114% in assay [6]. Moreover, the growth in assay [7] is 98.4%; in assay [8], 46.2%; in [9], 77.8%; in assay [10], 108%; in assay [11], 14.9%; in [12], 47.9%. Further, the growth is 90.3% in assay [13]; 75.1% in assay [14]; 46.8% in assay [15]; 90% in [16]; 70.4% in assay [17]; 103% in assay [18].
`NC(N)=Nc1ccc(Oc2cccc(Nc3ccc(Br)c(C(F)(F)F)c3)c2)cn1`: the growth is -50.7% (active) in [1]; -40% (active) in [2]; -60.6% (active) in assay [3]; -56.6% (active) in assay [4]; -75.2% (active) in [5]; 32.2% in [6]. The growth in [7] is -74.7% (active); in [8], -94.3% (active); in assay [9], -15.3% (active); in [10] it was 55.7%; in [11], 12.9%; in assay [12], -2.65% (active). The growth in [13] was -89.1% (active); in assay [14], -79% (active); in assay [15], -56.8% (active); in [16], -64.8% (active); in [17] it was -85.6% (active); in [18], -72.5% (active).
Consider `C#C[C@]1(O)CC[C@H]2[C@@H]3CC=C4c5sc(-c6ccc7c(c6)OCO7)nc5CC[C@]4(C)[C@H]3CC[C@@]21C`, for which the growth in assay [1] was 16.9%; in assay [2], -15.3% (active); in [3], 30.2%; in assay [4] it was 36.3%; in assay [5] it was 34.9%; in assay [6], 52.3%. Besides, the growth was 34.8% in [7]; -13.2% (active) in assay [8]; -9.35% (active) in [9]; 39.2% in [10]; 41.5% in assay [11]; 26.1% in assay [12]. The growth in assay [13] was -6.66% (active); in [14], 2.53% (active); in [15] it was -1.98% (active); in [16], -9.63% (active); in assay [17], 34%; in assay [18], 14%.
With `C#Cc1ccc(C(=O)NCc2ccc(/C=C/C(=O)c3nccn3C)cc2)cc1`, the growth was 4.33% (active) in assay [1]; 6.86% (active) in [2]; 26.9% in assay [3]; 26.8% in assay [4]; 39% in assay [5]; 50.2% in [6]. Further, the growth in assay [7] was 13.1%; in assay [8], 17.8%; in assay [9] it was 22.6%; in [10] it was 9.5% (active); in [11] it was 34%; in assay [12] it was 51%. Also, the growth was 26.2% in [13]; 10.5% in [14]; 12.2% in [15]; 14% in [16]; 9.76% (active) in assay [17]; 15.5% in [18].
